The whole screen tested about 39,000 compounds, of which about 1,500 (3.8%) were called active. This excerpt belongs to a sample that is enriched for actives.

This assay relates to HSkMC (human skeletal muscle cells). Briefly: cytotoxicity call (relative viability < 0.9). Conditions: 10 µM.
Consider `C[C@@H]1CCCCO[C@@H](CN(C)Cc2ccc(Cl)c(Cl)c2)[C@@H](C)CN([C@@H](C)CO)C(=O)c2cc(NC(=O)Nc3ccc(F)cc3)ccc2O1`, for which the cytotoxicity call is “inactive”. For the molecule `C[C@@H]1CN([C@@H](C)CO)C(=O)c2c(c3ccccc3n2C)-c2ccccc2CO[C@@H]1CN(C)Cc1ccccc1C(F)(F)F`, the cytotoxicity call was “active”.

Consider `C[C@H](CO)N1C[C@H](C)[C@H](CN(C)C(=O)Nc2ccccc2)Oc2c(NC(=O)Nc3cccc4ccccc34)cccc2C1=O`, for which the cytotoxicity call was “inactive”. As to `C[C@H](CO)N1C[C@H](C)[C@@H](CN(C)Cc2ccc(C(F)(F)F)cc2)Oc2ccc(NS(=O)(=O)c3ccc(Cl)cc3)cc2CC1=O`, the cytotoxicity call was “inactive”. Consider `C[C@@H]1CN([C@H](C)CO)C(=O)c2cc(NC(=O)Nc3ccccc3)ccc2O[C@@H](C)CCCCO[C@@H]1CN(C)Cc1ccc(C(F)(F)F)cc1`, for which the cytotoxicity call was “inactive”. Under `COc1ccc(S(=O)(=O)Nc2ccc3c(c2)C(=O)N([C@H](C)CO)C[C@H](C)[C@H](CN(C)S(=O)(=O)c2ccc(Cl)cc2)OCCCC[C@H](C)O3)cc1` stands “inactive”; under `COCC(=O)N1CC[C@]2(CC1)CN([C@H](CO)c1c2c2ccc(cc2n1C)OC)C(=O)Nc1ccccc1F`, “inactive”. Under `C[C@@H]1CN([C@H](C)CO)C(=O)c2cc(NC(=O)Nc3ccc(F)cc3)ccc2O[C@@H](C)CCCCO[C@@H]1CN(C)Cc1ccccc1` stands “inactive”. With `C[C@@H]1CN([C@H](C)CO)C(=O)Cc2cc(NC(=O)Nc3ccc4c(c3)OCO4)ccc2O[C@H]1CN(C)Cc1ccc(Cl)c(Cl)c1`, the cytotoxicity call was “inactive”. Under `C[C@H](CO)N1C[C@H](C)[C@H](CN(C)C(=O)NC2CCCCC2)Oc2ccc(NS(=O)(=O)c3cn(C)cn3)cc2CC1=O` stands “inactive”.

For the molecule `CCCCCCc1ccc(O)cc1O` [listing 2 of 2 here], the cytotoxicity call is “active”. Under `C[C@@H]1CCCCO[C@@H](CN(C)C(=O)C2CCCCC2)[C@H](C)CN([C@H](C)CO)C(=O)c2cc(NC(=O)Nc3ccc4c(c3)OCO4)ccc2O1` stands “inactive”; under `C[C@H](CO)N1C[C@H](C)[C@H](CN(C)Cc2ccc(Cl)c(Cl)c2)Oc2ccc(NC(=O)NC3CCCCC3)cc2CC1=O`, “inactive”. Regarding `C[C@H]1CN([C@@H](C)CO)C(=O)Cc2cc(NC(=O)CCCCCC(=O)Nc3ccccc3N)ccc2O[C@@H]1CN(C)Cc1ccc(C(F)(F)F)cc1`, the cytotoxicity call is “inactive”.

Consider `C[C@@H]1CN([C@@H](C)CO)C(=O)c2cc(NC(=O)Nc3ccc(C(F)(F)F)cc3)ccc2O[C@@H]1CN(C)C(=O)Nc1ccc2c(c1)OCO2`, for which the cytotoxicity call was “active”.

Regarding `Cc1ccc(S(=O)(=O)Nc2ccc3c(c2)C(=O)N([C@@H](C)CO)C[C@H](C)[C@@H](CN(C)C(=O)Nc2cccc4ccccc24)OCCCC[C@@H](C)O3)cc1`, the cytotoxicity call is “inactive”.

Consider `Cc1noc(C)c1S(=O)(=O)N(C)C[C@H]1Oc2ccc(NS(=O)(=O)c3cccs3)cc2CC(=O)N([C@H](C)CO)C[C@H]1C`, for which the cytotoxicity call is “inactive”. Under `Cc1ccc(S(=O)(=O)Nc2ccc3c(c2)C(=O)N([C@@H](C)CO)C[C@@H](C)[C@H](CN(C)Cc2ccc(Oc4ccccc4)cc2)O3)cc1` stands “inactive”; under `C[C@H](CO)N1C[C@H](C)[C@@H](CN(C)Cc2ccc(Oc3ccccc3)cc2)Oc2cc(-c3ccncc3)ccc2S1(=O)=O`, “inactive”. Next, `OCc1ncc[nH]1`: “inactive”. Next, `C[C@H]1CN([C@@H](C)CO)C(=O)CCCn2nncc2CO[C@H]1CN(C)S(=O)(=O)c1cn(C)cn1`: “inactive”.

In the case of `CC(C)CC#Cc1ccc2c(c1)O[C@H](CN(C)C(=O)c1ccccn1)[C@@H](C)CN([C@H](C)CO)S2(=O)=O`, the cytotoxicity call is “inactive”. Turning to `C[C@@H]1CN([C@H](C)CO)C(=O)c2cc(NC(=O)NC3CCCCC3)ccc2O[C@H]1CN(C)Cc1ccc(-c2ccccc2)cc1`, the cytotoxicity call is “inactive”. Next, `CC1=CC[C@H](C(C)(C)O)CC1`: “inactive”; `C[C@@H]1CN([C@@H](C)CO)C(=O)c2cc(NC(=O)Nc3ccc4c(c3)OCO4)ccc2O[C@@H](C)CCCCO[C@H]1CN(C)Cc1ccc(C(F)(F)F)cc1`: “inactive”. Next, `O=C(C[C@@H]1CC[C@@H]2NC[C@H](O)COC[C@H]2O1)NCCN1CCCCC1`: “inactive”; `Cc1noc(C)c1S(=O)(=O)N(C)C[C@H]1Oc2ccc(NC(=O)Cc3cn(C)c4ccccc34)cc2CC(=O)N([C@H](C)CO)C[C@@H]1C`: “inactive”; `NS(=O)(=O)c1ccc(N2CCCC2=O)cc1`: “inactive”.

Consider `C[C@@H]1CN([C@@H](C)CO)C(=O)c2cc(NC(=O)c3ccccc3)ccc2O[C@@H](C)CCCCO[C@@H]1CN(C)Cc1ccccc1`, for which the cytotoxicity call was “inactive”. Under `COc1cc(C=CC(=O)O)cc(OC)c1OC` stands “inactive”; under `CN(C)CCCC1(c2ccc(F)cc2)OCc2cc(C#N)ccc21.O=C(O)C(=O)O` (centres undefined), “inactive”; under `C[C@@H]1CN([C@@H](C)CO)C(=O)c2cccc(NC(=O)Nc3ccc(C(F)(F)F)cc3)c2O[C@H]1CN(C)C(=O)Nc1ccc2c(c1)OCO2`, “inactive”.

As to `Cc1ccc(S(=O)(=O)N(C)C[C@@H]2OCCCC[C@H](C)Oc3ccc(NS(=O)(=O)c4ccc(Cl)cc4)cc3C(=O)N([C@@H](C)CO)C[C@H]2C)cc1`, the cytotoxicity call was “inactive”.

Take `Cc1noc(C)c1S(=O)(=O)Nc1cccc2c1O[C@H](CN(C)CC1CC1)[C@H](C)CN([C@H](C)CO)C2=O`: the cytotoxicity call was “inactive”. As for `CN(C)CCOc1ccc(C(=C(CCCl)c2ccccc2)c2ccccc2)cc1.O=C(O)CC(O)(CC(=O)O)C(=O)O`, the cytotoxicity call is “active”. Next, `CS(=O)(=O)O.CSc1ccc2c(c1)C(N1CCN(C)CC1)Cc1ccccc1S2` (centres undefined): “active”; `COc1ccc(cc1)CN1C[C@]2(CCN(CC2)C(=O)Nc2cccc(c2)F)c2c([nH]c3cc(ccc23)OC)[C@@H]1CO`: “inactive”; `C[C@H](CO)N1C[C@H](C)[C@H](CN(C)Cc2ccccc2)OCCCC[C@H](C)Oc2ccc(NC(=O)Nc3ccc(C(F)(F)F)cc3)cc2C1=O`: “active”. Consider `C[C@@H]1CCCCO[C@H](CN(C)S(=O)(=O)c2cccs2)[C@@H](C)CN([C@H](C)CO)C(=O)c2cc(NC(=O)C3CCCCC3)ccc2O1`, for which the cytotoxicity call was “inactive”. `COc1ccc(CNC(=O)C[C@@H]2C[C@@H]3c4cc(NS(=O)(=O)c5ccc(F)cc5)ccc4O[C@@H]3[C@H](CO)O2)cc1`: the cytotoxicity call is “inactive”. Under `CC(N)(Cc1ccc(O)c(O)c1)C(=O)O` (centres undefined) [listing 1 of 2 here] stands “inactive”; under `CC(N)(Cc1ccc(O)c(O)c1)C(=O)O` (centres undefined) [listing 2 of 2 here], “inactive”.

With `COc1ccc(NC(=O)N(C)C[C@@H]2Oc3ccc(NC(=O)Cn4cnnn4)cc3CC(=O)N([C@H](C)CO)C[C@H]2C)cc1`, the cytotoxicity call is “inactive”. Take `C[C@H](CO)N1C[C@H](C)[C@H](CN(C)CC2CC2)OCCCC[C@H](C)Oc2ccc(NC(=O)Nc3ccccc3)cc2C1=O`: the cytotoxicity call is “inactive”. Consider `C[C@H](CO)N1C[C@H](C)[C@@H](CN(C)Cc2ccc(C(F)(F)F)cc2)Oc2ccc(NC(=O)Nc3ccccc3)cc2C1=O`, for which the cytotoxicity call was “inactive”.

With `O=C1O[C@@H](c2ccccc2)[C@@H](c2ccccc2)N2[C@@H](c3ccc(OCCO)cc3)[C@]3(C(=O)Nc4ccc(C#CC5=CCCCC5)cc43)[C@@H](C(=O)NC[C@H](O)c3ccccc3)[C@H]12`, the cytotoxicity call was “inactive”.

For the molecule `COc1ccc(S(=O)(=O)N(C)C[C@@H]2Oc3ccc(NC(=O)Cn4cnnn4)cc3C(=O)N([C@@H](C)CO)C[C@H]2C)cc1`, the cytotoxicity call is “inactive”. Under `C[C@H]1CN([C@@H](C)CO)C(=O)Cc2cc(NC(=O)Nc3cccc4c3CCCC4)ccc2O[C@H]1CN(C)S(=O)(=O)c1ccc(Oc2ccccc2)cc1` stands “inactive”; under `CO[C@H]1C[C@H](O[C@@H]2/C(C)=C/C[C@@H]3C[C@@H](C[C@]4(CC[C@H](C)[C@@H](C5CCCCC5)O4)O3)OC(=O)[C@@H]3C=C(C)/C(=N/O)[C@H]4OC/C(=C\C=C\[C@@H]2C)[C@]43O)O[C@@H](C)[C@@H]1O`, “active”; under `CO[C@H]1/C=C\C=C(/C)C(=O)NC2=CC(=O)C(NCCN(C)C)=C(C[C@@H](C)C[C@H](OC)[C@H](O)[C@@H](C)/C=C(\C)[C@@H]1OC(N)=O)C2=O`, “active”.

Turning to `COc1ccc(CN(C)C[C@@H]2Oc3c(NC(=O)c4ccc(-c5nccs5)cc4)cccc3C(=O)N([C@H](C)CO)C[C@H]2C)cc1`, the cytotoxicity call is “active”.

With `C=CC[C@@H](CC(=O)N(CCO)Cc1ccccc1)C(=O)N[C@H](COC(=O)[C@@H](CC=C)Cc1ccc(F)cc1)c1ccccc1`, the cytotoxicity call is “inactive”.

As to `CC(C)C(=O)Nc1ccc([N+](=O)[O-])c(C(F)(F)F)c1`, the cytotoxicity call is “inactive”. In the case of `CCCCCCc1ccc(O)cc1O` [listing 1 of 2 here], the cytotoxicity call was “active”. Take `CCOC(=O)/C=C/C(=O)N1CCC=CC1=O`: the cytotoxicity call is “active”. In the case of `COC(=O)[C@@]12CCC(C)(C)C[C@@H]1[C@@H]1C(=O)C=C3[C@]4(C)C=C(C#N)C(=O)C(C)(C)[C@H]4CC[C@]3(C)[C@@]1(C)CC2`, the cytotoxicity call is “active”. For the molecule `C[C@H](CO)N1C[C@H](C)[C@H](CN(C)C(=O)Nc2ccc(C(F)(F)F)cc2)Oc2c(NC(=O)NC3CCCCC3)cccc2C1=O`, the cytotoxicity call is “inactive”. Next, `C[C@@H]1CN([C@H](C)CO)S(=O)(=O)c2ccc(C#Cc3ccncc3)cc2O[C@@H]1CN(C)C(=O)C1CCOCC1`: “inactive”; `C[C@@H]1CN([C@@H](C)CO)C(=O)c2cc(NC(=O)Nc3ccc(C(F)(F)F)cc3)ccc2O[C@@H]1CN(C)Cc1ccc(Cl)c(Cl)c1`: “active”; `COc1ccc(NC(=O)Nc2ccc3c(c2)C(=O)N([C@@H](C)CO)C[C@H](C)[C@@H](CN(C)Cc2ccc(C(F)(F)F)cc2)OCCCC[C@@H](C)O3)cc1`: “inactive”. Take `C[C@H]1CN([C@@H](C)CO)C(=O)Cc2cc(NC(=O)Nc3ccc(F)cc3)ccc2O[C@@H]1CN(C)Cc1ccc(-c2ccccc2)cc1`: the cytotoxicity call was “inactive”. Consider `C[C@@H]1CCCCO[C@@H](CN(C)CC2CC2)[C@@H](C)CN([C@H](C)CO)C(=O)c2cc(NC(=O)Nc3ccc(C(F)(F)F)cc3)ccc2O1`, for which the cytotoxicity call is “inactive”. Regarding `O=C1CN(S(=O)(=O)Cc2ccccc2)C[C@@H]2[C@H](c3ccc(C#Cc4ccc(F)cc4)cc3)[C@H](CO)N12`, the cytotoxicity call was “active”.

On to `C[C@H](CO)N1C[C@H](C)[C@H](CN(C)C(=O)Nc2ccccc2)Oc2c(NC(=O)C3CCOCC3)cccc2C1=O`, for which the cytotoxicity call was “inactive”.
